Data from the supplement of paper PMC12636033.
± gives the standard deviation of the averaged measurements. In all, about 33,000 sequences were measured (“E-score (rank enrichment, -0.5 to 0.5)”: median about -0.0028, highest 2% from about 0.23 on). Many of the other results were omitted from the sample, so the highest values are more common in it than they were.

test system: 2Sb-muMax20 (muMax20 with two 1,3-bis(methyl)benzene Cys staples, A13C/A17C and Q88C/A92C, C-terminal Lys); assay: PBM 8-mer E-score (E-score (rank enrichment, -0.5 to 0.5)); higher = stronger preferential binding
Experimental: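 Protein binding microarray (universal PBM chip covering all 10-mers in fixed probe flanks) with chemically synthesized human Max(13-93) bHLH-LZ analogs (not full-length Max) bearing noncanonical residues (hArg, Tha, Aib, Nle at 65) and aromatic Cys staples. Read-out per 8-mer (and its reverse complement): E-score (rank-based enrichment, -0.5 to 0.5) and Z-score of median probe intensity.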

Sequence	PBM 8-mer E-score
AGGGCGGA	-0.228 ± 0.016
CCTCCCGA	-0.19 ± 0.041
TAATGGGA	0.147 ± 0.011
CACCCAAA	0.211 ± 0.02
ATACGTGA	0.0108 ± 0.014
CGGCGGGA	-0.205 ± 0.01
AATTGGTG	0.142 ± 0.023
CGCTAGCA	-0.253 ± 0.03
ACAACAAC	0.0959 ± 0.0063
GATCAACA	-0.139 ± 0.023
ATATAGCA	0.175 ± 0.016
AACTAATA	0.263 ± 0.029
GTCAATTA	-0.0609 ± 0.042
AACGTGCC	0.0151 ± 0.03
ACGAAGAA	0.2404 ± 0.0017
CCCCAAAG	-0.0426 ± 0.063
ACGGACAA	0.0365 ± 0.0016
AACAATGC	0.23 ± 0.044
AGAAATAG	0.232 ± 0.034
ATGAAGGA	0.0372 ± 0.02
CGCCCACG	-0.0314 ± 0.056
AATATGGC	0.221 ± 0.025
CGCCACGC	-0.118 ± 0.0025
CACCCCAG	0.262 ± 0.015
GAAAATTA	0.2425 ± 0.002

Sequence	PBM 8-mer E-score
CCACCCTC	0.234 ± 0.036
ATGGGAAA	0.00532 ± 0.065
TACGTGAA	0.0248 ± 0.06
GGGCGGGA	0.3 ± 0.018
ACCTGCCC	-0.236 ± 0.049
GATTATTA	0.1 ± 0.071
ATTATAAT	0.141 ± 0.034
CATGTTTC	0.05 ± 0.033
AGCTTCTC	0.245 ± 0.00095
GCATAACA	0.251 ± 0.042
GCGCTGAC	0.0819 ± 0.0047
ATTCCAAT	-0.0251 ± 0.027
CCGCATAA	0.184 ± 0.0044
CAGACACG	-0.0916 ± 0.036
ACCAGGCC	-0.168 ± 0.022
GGCTTCGA	-0.0528 ± 0.016
GCACCCCC	-0.265 ± 0.028
GAATAACA	0.186 ± 0.011
CAGTCTGG	-0.18 ± 0.038
ACTATAGA	0.118 ± 0.11
GTCAATAA	0.075 ± 0.025
TACGAGGA	0.169 ± 0.069
ACCAAAGT	-0.131 ± 0.004
ACGGCTTA	0.0267 ± 0.027
AGATAACG	0.259 ± 0.041

Sequence	PBM 8-mer E-score
ATTTGGGG	0.267 ± 0.0073
GTGATTAA	0.234 ± 0.019
CCTTATAC	0.175 ± 0.015
GGGCAGAC	-0.0224 ± 0.074
AGGGTGGG	0.266 ± 0.032
CTGTGGTC	-0.235 ± 0.017
CCTACAAG	-0.0983 ± 0.063
CACTTGGG	0.176 ± 0.012
CAGCTCAG	-0.0712 ± 0.0083
ATTACTAC	0.296 ± 0.011
AACAAAAA	0.0552 ± 0.028
CACAATAA	0.0489 ± 0.053
CAACAGAC	0.0401 ± 0.00088
ACTCCCCA	0.309 ± 0.0089
AGGGGGTG	-0.116 ± 0.099
GTATTAAA	0.177 ± 0.05
CCTGTTTA	0.137 ± 0.0084
AAAAGGCA	0.0454 ± 0.064
ATAACATC	0.211 ± 0.049
AATTACCA	0.217 ± 0.039
AATAAGTA	0.285 ± 0.0052
CGGTCACG	-0.188 ± 0.076
AAGGGGCG	0.0188 ± 0.025
ATTTTTAC	0.127 ± 0.05
ATTGATGG	0.254 ± 0.0094

Sequence	PBM 8-mer E-score
ATATAACG	0.288 ± 0.0086
CATGTTTA	0.239 ± 0.024
CCCCAACA	0.256 ± 0.061
CCACCCAA	0.128 ± 0.049
AAGCCAAA	-0.0671 ± 0.036
CTGGGGTA	0.179 ± 0.0054
ATTCCGTA	-0.178 ± 0.0038
ACATACAC	0.127 ± 0.016
AGTGACTG	-0.0977 ± 0.053
GCCGCCCC	0.0256 ± 0.14
CATAGATA	0.277 ± 0.041
AGATGAAT	0.17 ± 0.0036
CTTAATAC	0.244 ± 0.042
AGGCGGGA	0.08088 ± 0.00027
CAGGTAGG	0.0772 ± 0.037
CTATTAGC	0.0397 ± 0.078
CCAACGAC	-0.133 ± 0.023
ATTCATTG	0.0825 ± 0.018
CGTAACAG	0.177 ± 0.013
AGACTAGG	-0.0528 ± 0.031
GCTGGCTA	-0.249 ± 0.011
GCAGAAAA	0.0213 ± 0.046
AAACATAC	0.199 ± 0.015
CTTAATGC	0.234 ± 0.011
ACGTGAGC	0.0717 ± 0.062

Sequence	PBM 8-mer E-score
CACTTGAC	-0.0462 ± 0.076
ACTATATA	0.285 ± 0.058
ACCCGTAA	-0.0543 ± 0.035
AATACGCT	0.188 ± 0.045
AACGGTGG	-0.0485 ± 0.0095
ACAGCAAC	-0.0541 ± 0.075
CACACCCG	-0.111 ± 0.0078
GTATGATA	0.258 ± 0.026
AGCAGAGG	-0.0143 ± 0.0075
ACGTGGTC	0.111 ± 0.0094
ATCGTTAG	-0.0184 ± 0.067
CCACGTAG	-0.0491 ± 0.031
AATAATTA	0.269 ± 0.06
TCCCAACA	0.0292 ± 0.05
TTACAAAA	0.181 ± 0.03
CCGCACTA	-0.0974 ± 0.0081
GCGTGGTA	0.0782 ± 0.019
ATTTTATA	0.206 ± 0.038
ATATATGC	0.196 ± 0.029
AAATATTC	0.124 ± 0.084
GACAGGGA	-0.156 ± 0.072
GGAAATTA	0.304 ± 0.016
ACTATATC	0.271 ± 0.019
CTATTACA	0.14 ± 0.041
CACTTAAG	0.0265 ± 0.011

Sequence	PBM 8-mer E-score
AGTACCCC	0.129 ± 0.038
CAGAGCAG	-0.155 ± 0.026
AGTATTAG	0.147 ± 0.0055
ACCGCTAT	-0.0561 ± 0.049
AGGCGCTA	-0.116 ± 0.03
CATACGTC	-0.00541 ± 0.00038
ATTTTATG	0.0605 ± 0.031
GGGAGACA	0.115 ± 0.016
ATTATAAG	0.205 ± 0.057
ATCATAAA	0.000625 ± 0.011
GAGACCCA	-0.107 ± 0.056
ACACGTAC	0.0764 ± 0.051
GACGTGCC	-0.174 ± 0.023
AATATATA	0.162 ± 0.015
ATACAGTG	0.237 ± 0.028
TACCTTAA	-0.0174 ± 0.012
ATTGATCA	0.0679 ± 0.039
CCCCTTGA	0.27 ± 0.0079
ATTAATGG	0.0434 ± 0.0092
CAGCTCCG	-0.19 ± 0.065
ACTGAGCC	-0.209 ± 0.022
CGCATGCG	0.279 ± 0.067
AAACTTGC	0.254 ± 0.025
GTCTTCTA	0.00543 ± 0.00074
GAAGGGGC	0.128 ± 0.0016

Sequence	PBM 8-mer E-score
CACGTGCC	0.377 ± 0.015
GAGTCGGA	-0.0932 ± 0.037
ACACGCGG	0.145 ± 0.026
TGACACAA	0.239 ± 0.0028
CAACCCCG	-0.0958 ± 0.017
GCCCGCCC	0.108 ± 0.057
AAGGGGCT	0.276 ± 0.0072
AGGGGCAT	0.272 ± 0.028
ACAGCAAT	0.0979 ± 0.018
CCACGTCC	-0.141 ± 0.039
GTGTTAAC	-0.018 ± 0.016
ACATCATC	0.0415 ± 0.031
AATCCCCC	-0.219 ± 0.0031
CATTAGAA	0.00421 ± 0.034
AATACAAT	0.105 ± 0.028
CTTTATCC	0.0138 ± 0.00086
CTATGCCA	0.0722 ± 0.02
ATCCAAGG	-0.161 ± 0.034
CATGATAA	0.262 ± 0.004
ACATGTGC	0.167 ± 0.0089
GGATCTAC	-0.141 ± 0.02
AAAACCCA	0.145 ± 0.034
GTTGGGTA	0.1494 ± 0.00044
AGGGTGGA	-0.0307 ± 0.022
ACATTCTC	-0.0346 ± 0.019

Sequence	PBM 8-mer E-score
GTTAAGTA	0.0909 ± 0.029
CCGATGCC	-0.029 ± 0.062
GGAGAGAA	-0.0248 ± 0.093
ACCAATTC	-0.0487 ± 0.032
ATCATTAA	0.0944 ± 0.13
AATTTATC	0.18 ± 0.013
TCCTACGA	-0.0774 ± 0.011
TATTGGAA	0.0585 ± 0.0063
ACAAAATG	0.238 ± 0.039
AGAGTGAC	-0.11 ± 0.0053
AATTGGGA	0.218 ± 0.012
CTAAGTTA	0.0294 ± 0.017
CCTGCACC	-0.0811 ± 0.0012
AATTGCTG	0.0578 ± 0.078
CTGGGGGC	-0.289 ± 0.044
ACGGAGCA	0.0531 ± 0.012
AGCCAACC	0.106 ± 0.0086
TACAAATA	0.166 ± 0.013
GAAATGGC	0.0246 ± 0.0079
CTGGCGCA	-0.166 ± 0.074
CGTCCGTC	-0.11 ± 0.051
ATGCGAGG	0.2342 ± 0.0017
CCCTGAGC	0.0168 ± 0.058
ATATCCCC	0.339 ± 0.025
CGGGAGGC	-0.24 ± 0.032

Sequence	PBM 8-mer E-score
TCACTGAA	0.0386 ± 0.03
CTATATAC	0.214 ± 0.027
AATTAGCT	0.164 ± 0.022
AAACATAG	0.0193 ± 0.016
GGACCAGA	-0.2186 ± 0.0017
CACATACA	0.0172 ± 0.022
CGTTAACA	0.0451 ± 0.018
AGCGTCAA	-0.0167 ± 0.026
AAATAGAT	0.24 ± 0.044
ACGTGCAA	0.252 ± 0.037
AGTACGTA	0.183 ± 0.018
ACCCAAGG	0.0572 ± 0.07
CAAATACA	0.23 ± 0.0088
ACTATTAT	0.194 ± 0.027
GAGGTATA	0.144 ± 0.025
GAGTTCCA	-0.117 ± 0.052
CAGGGAGC	-0.238 ± 0.051
AACTTGGA	0.0353 ± 0.027
TAGGTATA	0.138 ± 0.011
